Records with an inconclusive call do not appear. Unmarked numbers belong to inactive results. Calls come from the whole dose curve; as a rule, active = well fitted activation curve with a large enough effect in the repeat runs; inconclusive = weak or mixed curves; inactive = no such curve, though single readings can be large or run the other way.
% is set by controls: 0 for no effect and ±100 for the full control effect.

Chain of Nuclear receptor subfamily 1 group I member 2 (Rattus norvegicus) (Q9R1A7 whole entry, looked up): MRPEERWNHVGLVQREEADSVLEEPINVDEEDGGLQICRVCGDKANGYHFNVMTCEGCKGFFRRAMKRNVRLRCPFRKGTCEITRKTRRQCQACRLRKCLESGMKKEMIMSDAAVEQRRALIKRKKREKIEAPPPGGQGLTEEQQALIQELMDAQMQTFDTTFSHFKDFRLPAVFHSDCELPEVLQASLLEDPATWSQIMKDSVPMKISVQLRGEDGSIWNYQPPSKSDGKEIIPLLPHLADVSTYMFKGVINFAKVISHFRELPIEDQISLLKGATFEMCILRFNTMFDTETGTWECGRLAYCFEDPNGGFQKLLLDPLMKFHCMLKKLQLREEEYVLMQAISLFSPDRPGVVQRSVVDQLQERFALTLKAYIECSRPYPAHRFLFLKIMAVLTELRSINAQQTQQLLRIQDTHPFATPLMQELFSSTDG

The assay has as its target Nuclear receptor subfamily 1 group I member 2 (Rattus norvegicus) (UniProt Q9R1A7). Briefly: Rat pregnane X receptor (rPXR) activation by small molecules, qHTS assay (AID 1346983). Note: nearly all actives have a fitted effect of over 20% in size. As to conditions: rPXR luciferase reporter cells, One-Glo luminescence, 24 h; max activation: hits give high values. The essentials:
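Cell-based rPXR activation assay: rPXR cells, 2,000 per well, rested 5hr at 37 C, then exposed to compounds in DMSO for 24 hr at 37 C. Luciferase activity read by One-Glo luminescence after 30 min at room temperature.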
In general terms: qHTS replaces the single test concentration by a dilution series.
For the molecule `C=O`, the max activation was -2.05%.

For `O=C(O)[C@@H]1CSCN1`, the max activation was 0.44%.

In the case of `ClC(Cl)Cl`, the max activation was 0.159%.

In the case of `CCN(CC)CCOc1ccc(Cc2ccccc2)cc1`, the max activation is -17.9%. `Cc1cc2c(s1)Nc1ccccc1N=C2N1CCN(C)CC1`: the max activation was -3.7%. Take `Cc1ccsc1C(=CCCN1CCC[C@@H](C(=O)O)C1)c1sccc1C`: the max activation is 2.87%. Regarding `CCCCN1C[C@H](O)[C@@H](O)[C@H](O)[C@H]1CO`, the max activation is -1.78%. As for `c1ccc(CN(CC2=NCCN2)c2ccccc2)cc1`, the max activation was -0.824%.

Consider `CN1CCN(C2=Nc3ccccc3Oc3ccc(Cl)cc32)CC1`, for which the max activation is -1.38%. Turning to `CN1CCC[C@@H]1Cc1c[nH]c2ccc(CCS(=O)(=O)c3ccccc3)cc12`, the max activation was 0.279%. As to `Cc1cccc(C)c1NC(=O)CN1CCCCCC1`, the max activation was -0.265%. Under `C=CCc1cc(OC)c(O)c(C(=O)NCCO)c1` stands -0.885%.

Values taken from PubChem BioAssay (Tox21).
